Data taken from PubChem BioAssay.
Several values for one entry are separate records, joined by “and”; a condition that tells them apart may be missing. Identical values can stand only once. Inconclusive results are not listed. Activity calls are given as the source filed them. Unless noted, no cut-off is given here; in the data, nearly all actives have AC50 up to about 26 µM.

Columns and labels:
[1] = viability loss in pontine glioma line – cell-based, SU-DIPG-XXV, MIPE5.0, CellTiter-Glo, qHTS, dose response (AID 1347065); settings: CellTiter-Glo ATP luminescence;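 note: cells exposed to compound for 48 hours before ATP readout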
[2] = growth inhibition of DIPG cells – cell-based, MIPE4.0 library, CellTiter-Glo luminescence, qHTS (AID 1347066; cut-off not given, nearly all actives have AC50 up to about 30 µM;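 note: cells exposed to compound for 48 hours before readout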); settings: SU-DIPG-VI viability, CellTiter-Glo ATP luminescence
[3] = JHH-DIPG-1 glioma cell viability, MIPE5.0 library, CellTiter-Glo luminescence, qHTS (AID 1347067); settings: JHH-DIPG-1 glioma viability, CellTiter-Glo ATP luminescence;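 note: cells exposed to compound for 48 hours before readout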
[4] = growth inhibition of DIPG cells – cell-based, MIPE5.0 library, qHTS (AID 1347068; cut-off not given, nearly all actives have IC50 up to about 30 µM); settings: SU-DIPG-XXV viability
[5] = blockers of cellular phospholipid synthesis – cell-based, LOPAC library, screen 4, primary screen (AID 1347384; call rule not given here); settings: animal cells, phospholipid biosynthesis inhibition screen; at 10 µM
[6] = MELAS cybrid and Rieske KO viability enhancers – cell-based, MELAS cybrids, Rieske KO mouse fibroblasts, CellTiter-Glo, primary screen (AID 1508586;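 active = mean z-score across replicates of 1.96 or higher in either the MELAS or the Rieske mutant cell line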;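 note: z relative to plate mean and SD of compound and empty wells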); settings: low glucose
[7] = viability loss with induced miR-34 in A549 – imaging, A549 dox-inducible miR-34, nuclei and caspase counts, primary screen (AID 1347080;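 active = compounds whose cell count with miR-34 switched on is under 0.7 times the count with it off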); settings: A549 miR-34 inducible, Hoechst nuclei count, 48 h
[8] = chitosan synthesis blockers in C. neoformans – flow cytometry, Cibacron Brilliant Red staining (AID 1347148; call rule not given here;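 note: compound exposure lasted three days at 37 degrees C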); settings: Cryptococcus neoformans chitosan, stronger effect = lower value; at 10 µM unless noted
[9] = MELAS cybrid survival, CellTiter-Glo 48 h, stronger effect = higher value
[10] = Rieske KO mouse fibroblast survival, CellTiter-Glo 72 h
[11] = stronger effect = lower value, cell number ratio, induced over uninduced
[12] = measured here: relative caspase fold change +Dox/-Dox
[13] = measured here: total cells with miR-34 induction, stronger effect = lower value
[14] = measured here: total cells without miR-34 induction

Row | Structure (SMILES) | outcome [1] | outcome [2] | outcome [3] | outcome [4] | outcome [5] | z-score [6, 9] | z-score [6, 10] | fold change [7, 11] | fold change [7, 12] | cell count [7, 13] | cell count [7, 14] | fold fluorescence [8]
1 | Cc1cc(C(C)(C)C)cc(C)c1CC1=NCCN1 | inactive | inactive | inactive | inactive | inactive | 0.304 (inactive) and -0.439 (inactive) and 0.446 (inactive) | 0.616 and -0.336 and 0.511 |  |  |  |  | 
2 | NC(=O)OCC(COC(N)=O)c1ccccc1 | inactive | inactive | inactive | inactive | inactive | 0.426 (inactive) and -0.303 (inactive) | 0.386 and -0.256 |  |  |  |  | 
3 | Oc1ccc(C2CNCCc3c2cc(O)c(O)c3Cl)cc1 (configuration not stated) | inactive | inactive | inactive | inactive | inactive | 0.526 (inactive) and 0.283 (inactive) | -0.363 and -0.533 |  |  |  |  | 
4 | CC(=O)Oc1ccccc1C(=O)O | inactive | inactive | inactive | inactive | inactive | -0.282 (inactive) and -0.31 (inactive) and 0.455 (inactive) | 0.817 and -0.843 and -0.759 |  |  |  |  | 
5 | NC(=O)c1ncn([C@@H]2O[C@H](CO)[C@@H](O)[C@H]2O)n1 | inactive | inactive | inactive | inactive | inactive | -1.67 (inactive) and -1.08 (inactive) | -1.02 and -1.08 |  |  |  |  | 
6 | CC(C)NCC(O)COc1ccc(CCOCC2CC2)cc1 (configuration not stated) | inactive | inactive | inactive | inactive | inactive |  |  |  |  |  |  | 
7 | Cc1cc2cc3c(C)cc(=O)oc3c(C)c2o1 | inactive | inactive | inactive | inactive |  | -0.707 (inactive) | -0.528 | 0.952 (inactive) and 0.881 (inactive) | 1.2 and 2.5 | 9030 and 10900 | 9480 and 12400 | 
8 | Clc1ccc2nsnc2c1NC1=NCCN1 | inactive | inactive | inactive | inactive | inactive | -0.43 (inactive) and 0.0544 (inactive) and -0.148 (inactive) | 0.606 and 0.144 and -1.3 |  |  |  |  | 
9 | NCC1CCC(C(=O)O)CC1 (configuration not stated) | inactive | inactive | inactive | inactive |  | -0.244 (inactive) | -0.313 | 0.928 (inactive) and 0.834 (inactive) | 1.25 and 2.45 | 8960 and 11200 | 9660 and 13500 | 
10 | COc1ccc(C2CNC(=O)C2)cc1OC1CCCC1 (configuration not stated) | inactive | inactive | inactive | inactive | inactive |  |  |  |  |  |  | 10.1 [at 181.6 µM] (inactive)
11 | NC[C@H](O)c1ccc(O)c(O)c1 | inactive | inactive | inactive | inactive | inactive | -0.303 (inactive) and 0.0574 (inactive) and -0.946 (inactive) | -0.266 and 0.00809 and -1.27 |  |  |  |  | 
12 | Cc1ccccc1N1C(=O)c2cc(S(N)(=O)=O)c(Cl)cc2NC1C (configuration not stated) | inactive | inactive | inactive | inactive | inactive | -0.2 (inactive) and 0.948 (inactive) | 0.325 and -0.0446 |  |  |  |  | 
13 | CCn1cc(C(=O)O)c(=O)c2cc(F)c(N3CCNC(C)C3)c(F)c21 (configuration not stated) | inactive | inactive | inactive | inactive | inactive | -0.544 (inactive) and -0.435 (inactive) | 0.167 and 0.141 |  |  |  |  | 
14 | Nc1nnc(-c2cccc(Cl)c2Cl)c(N)n1 | inactive | inactive | inactive | inactive | inactive | 1.04 (inactive) and -0.0755 (inactive) and -0.75 (inactive) | -2.18 and 0.0455 and -0.484 |  |  |  |  | 
15 | Nc1nc2c(ncn2COC(CO)CO)c(=O)[nH]1 | inactive | inactive | inactive | inactive | inactive |  |  |  |  |  |  | 
16 | NC(CO)C(=O)NNCc1ccc(O)c(O)c1O (configuration not stated) | inactive | inactive | inactive | inactive | inactive | -0.395 (inactive) and 0.597 (inactive) and -0.0244 (inactive) | 0.352 and -0.231 and -1.37 |  |  |  |  | 
17 | CN1CCC(=C2c3ccccc3CC(=O)c3sccc32)CC1 | inactive | inactive | inactive | inactive | inactive | -0.303 (inactive) and -0.251 (inactive) and -0.573 (inactive) | -0.862 and -0.369 and 0.333 |  |  |  |  | 
18 | Nc1ccc(S(N)(=O)=O)cc1 | inactive | inactive | inactive | inactive |  | -0.359 (inactive) and -1 (inactive) | 0.662 and -0.707 | 0.863 (inactive) and 1.01 (inactive) and 0.955 (inactive) | 1.61 and 1.13 and 2.65 | 8720 and 8600 and 12400 | 10100 and 8510 and 12900 | 
19 | CCOC(=O)c1ncn2c1CN(C)C(=O)c1cc(F)ccc1-2 | inactive | inactive | inactive | inactive | inactive | 0.109 (inactive) and 0.0778 (inactive) | 0.977 and -0.775 |  |  |  |  | 
